High-throughput results from PubChem.
The list is not random: actives were taken first. Their share in the collection is about 3.8%.
B2AR ag: activates human beta-2 adrenergic receptor causing internalization | AID 504454 | Am2.2-beta2AR cells, FAP receptor internalization, flow cytometry | hit rate 0.43% among 340,000 | P07550 | response, % (concentration not given with the values);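 active means response above a set limit, near 3 SD of response in nonfluorescent compounds, cut at about 42% in these data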
Target sequence (P07550 whole entry, looked up): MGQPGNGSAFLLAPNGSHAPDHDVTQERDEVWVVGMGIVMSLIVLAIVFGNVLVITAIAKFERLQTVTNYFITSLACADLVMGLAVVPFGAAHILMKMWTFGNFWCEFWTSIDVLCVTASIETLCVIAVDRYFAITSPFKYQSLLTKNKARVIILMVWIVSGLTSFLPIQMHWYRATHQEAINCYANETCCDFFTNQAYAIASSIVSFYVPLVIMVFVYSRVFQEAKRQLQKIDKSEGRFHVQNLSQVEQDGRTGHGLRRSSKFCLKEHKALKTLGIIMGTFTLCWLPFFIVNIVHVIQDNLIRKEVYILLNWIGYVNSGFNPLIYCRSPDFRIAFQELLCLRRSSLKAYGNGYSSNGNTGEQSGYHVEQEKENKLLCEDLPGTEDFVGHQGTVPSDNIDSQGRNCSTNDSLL
tim10-1 inh: growth inhibitors of tim10-1 mutant yeast. S. cerevisiae tim10-1 ts strain growth, BacTiter-Glo, 24 h. inhibition, % at 20 µM. hit rate 2.2% among 330,000. AID 463190;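 active means inhibition of at least 40%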;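 further: mutant grown at 25 °C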
PfHsp90 yeast 2: inhibits growth of yeast expressing Plasmodium falciparum Hsp90 | S. cerevisiae expressing PfHsp90, BacTiter-Glo ATP, 48 h; yeast lacking PDR1 and PDR3 efflux regulators | hit rate 0.32% among 310,000 | inhibition, % at 9.4 µM | AID 504621;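 active means every replicate shows inhibition above about 80%, whatever the replicate mean, limit read from the data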
TIM10 inh: growth inhibitors of TIM10 yeast strain; S. cerevisiae TIM10 strain growth, BacTiter-Glo luminescence, 24 h; inhibition, % at 10 µM; hit rate 1.4% among 330,000; AID 463195;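 active means inhibition of 40% or more at the single tested concentration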;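 further: wild-type TIM10 isogenic control strain grown at permissive 25 °C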
tim23-1 inh: inhibits growth of tim23-1 mutant yeast. S. cerevisiae tim23-1 growth, BacTiter-Glo luminescence, 24 h. inhibition, % at 20 µM. hit rate 1.3% among 330,000;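 active means growth inhibition of the mutant yeast at or above 50%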;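 further: temperature-sensitive mutant grown at 25 °C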
tim23-1 conf: confirmation of tim23-1 mutant yeast growth inhibitors; hit rate 83% among 4,400; AID 463218; S. cerevisiae tim23-1 growth, BacTiter-Glo luminescence, 24 h; shares compounds with tim23-1 inh; inhibition, % at 20 µM;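 active means inhibition above about 39% in either of two replicate wells at 20 µM, limit read from the data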;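 further: temperature-sensitive tim23-1 mutant grown at 25 °C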
Numbers stand for hits.

Results for COC(=O)c1c(N)sc(Cc2ccccc2)c1C ?
B2AR ag: inactive; tim10-1 inh: inactive; PfHsp90 yeast 2: inactive; TIM10 inh: inactive; tim23-1 inh: inactive

What do the screens show for `NC(=S)NNc1cccc2cccnc12`?
B2AR ag: inactive; tim10-1 inh: inactive; PfHsp90 yeast 2: inactive; TIM10 inh: inactive; tim23-1 inh: 58; tim23-1 conf: inactive

What do the screens show for `Cc1cc(SCC(=O)N/N=C/c2ccc(O)c(O)c2)nc2ccccc12`?
B2AR ag: inactive; tim10-1 inh: inactive; PfHsp90 yeast 2: inactive; TIM10 inh: inactive; tim23-1 inh: inactive

How did O=S1(=O)CCOCCCN1Cc1ccccc1 do in these assays?
B2AR ag: inactive; tim10-1 inh: inactive; PfHsp90 yeast 2: inactive; TIM10 inh: inactive; tim23-1 inh: inactive

How did CCCn1c(NC(=O)CN2C(=O)NC3(CCCCC3)C2=O)nc2ccccc21 do in these assays?
B2AR ag: inactive; tim10-1 inh: inactive; PfHsp90 yeast 2: inactive; TIM10 inh: inactive; tim23-1 inh: inactive

What do the screens show for `CCOc1ccc(N2C(=O)C3C(c4ccccc4)=NN(c4ccccc4)C3C2=O)cc1` (centres undefined)?
B2AR ag: inactive; tim10-1 inh: inactive; PfHsp90 yeast 2: inactive; TIM10 inh: inactive; tim23-1 inh: inactive

Results for Fc1cccc(NC(=S)NCc2ccc(Cl)cc2)c1 ?
B2AR ag: inactive; tim10-1 inh: inactive; PfHsp90 yeast 2: inactive; TIM10 inh: inactive; tim23-1 inh: inactive

Results for Cc1c(Cl)cccc1NCC(=O)Nc1ccc(Cl)cc1F ?
B2AR ag: inactive; tim10-1 inh: inactive; PfHsp90 yeast 2: inactive; TIM10 inh: inactive; tim23-1 inh: 54; tim23-1 conf: 42

Results for CC1CCCCN1CC(=O)Nc1ccc2c(c1)OCO2 (centres undefined) ?
B2AR ag: inactive; tim10-1 inh: inactive; PfHsp90 yeast 2: inactive; TIM10 inh: inactive; tim23-1 inh: inactive

What do the screens show for `Cc1cc(Br)ccc1NC(=O)CN(C)C(=O)C1CCN(C(=O)c2ccc(Cl)cc2)CC1`?
B2AR ag: inactive; PfHsp90 yeast 2: inactive

How did CCOc1ccc2nc(SCC(=O)N3CCCCCC3)c(C#N)cc2c1 do in these assays?
B2AR ag: inactive; tim10-1 inh: inactive; PfHsp90 yeast 2: inactive; TIM10 inh: inactive; tim23-1 inh: inactive

Results for COc1cccc(NC(=S)NNC(=O)c2ccccc2OC(F)F)c1 ?
B2AR ag: inactive; tim10-1 inh: inactive; PfHsp90 yeast 2: inactive; TIM10 inh: inactive; tim23-1 inh: inactive

How did O=C(Nc1ccc(N2CCN(Cc3ccccc3F)CC2)cc1)c1ccc([N+](=O)[O-])o1 do in these assays?
B2AR ag: inactive; tim10-1 inh: inactive; PfHsp90 yeast 2: inactive; TIM10 inh: inactive; tim23-1 inh: 56; tim23-1 conf: 41

Results for COC(=O)c1cccc(-c2ccc(C(c3c(C)[nH][nH]c3=O)c3c(C)[nH][nH]c3=O)o2)c1 ?
B2AR ag: inactive; tim10-1 inh: inactive; PfHsp90 yeast 2: inactive; TIM10 inh: inactive; tim23-1 inh: 51; tim23-1 conf: 49

How did CCOc1ccc2nc(NC(=O)c3ccco3)sc2c1 do in these assays?
B2AR ag: inactive; tim10-1 inh: inactive; PfHsp90 yeast 2: inactive; TIM10 inh: inactive; tim23-1 inh: 55; tim23-1 conf: 57

How did Cc1n[nH]c(C)c1N=Nc1ccc(Br)cc1 do in these assays?
B2AR ag: inactive; tim10-1 inh: inactive; PfHsp90 yeast 2: inactive; TIM10 inh: inactive; tim23-1 inh: 62; tim23-1 conf: inactive

How did Cc1ccc2[nH]cc(C(=O)CCl)c2c1 do in these assays?
B2AR ag: inactive; tim10-1 inh: inactive; PfHsp90 yeast 2: inactive; TIM10 inh: inactive; tim23-1 inh: 58; tim23-1 conf: 66

What do the screens show for `Cc1cc(SCC(=O)N/N=C/c2ccc(O)cc2O)nc2ccccc12`?
B2AR ag: inactive; tim10-1 inh: inactive; PfHsp90 yeast 2: inactive; TIM10 inh: inactive; tim23-1 inh: 51; tim23-1 conf: 52

Results for NNc1ccc(S(=O)(=O)N2CCCCC2)cn1 ?
B2AR ag: inactive; tim10-1 inh: inactive; PfHsp90 yeast 2: inactive; TIM10 inh: inactive; tim23-1 inh: inactive
